Assay [1] can be described thus: viability loss in pontine glioma line – cell-based, JHH-DIPG-1, MIPE4.0, CellTiter-Glo, qHTS, dose response (AID 1347062; cut-off not given, nearly all actives have AC50 up to about 27 µM;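 on AC50: cells exposed to compound for two days before readout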). As to conditions: JHH-DIPG-1 viability, CellTiter-Glo ATP luminescence.
A short description of assay [2]: growth inhibition of DIPG cells – cell-based, MIPE4.0 library, CellTiter-Glo luminescence, qHTS (AID 1347066).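 Further: cells exposed to compound for 48 hours before readout.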 As to conditions: SU-DIPG-VI viability, CellTiter-Glo ATP luminescence. For orientation: Cellular ATP, detected with luciferase, serves as a proxy for viable cell number.
Assay [3] can be described thus: viability loss in pontine glioma line – cell-based, SU-DIPG-IV, MIPE4.0, CellTiter-Glo, qHTS, dose response (AID 1347063).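 Further: compound exposure lasted 48 hours before the viability readout.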 The settings on record: CellTiter-Glo ATP luminescence.
Assay [4] in a line: viability loss with induced miR-34 in A549 – imaging, A549 dox-inducible miR-34, nuclei and caspase counts, primary screen (AID 1347080;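 active means compounds whose cell count with miR-34 switched on is under 0.7 times the count with it off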). As to conditions: A549 miR-34 inducible, Hoechst nuclei count, 48 h.
A short description of assay [5]: MELAS cybrid and Rieske KO viability enhancers – cell-based, MELAS cybrids, Rieske KO mouse fibroblasts, CellTiter-Glo, primary screen (AID 1508586;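 active means mean z-score across replicates of 1.96 or higher in either the MELAS or the Rieske mutant cell line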;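 further: z relative to plate mean and SD of compound and empty wells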). As to conditions: low glucose.
The nature of assay [6]: galactose survival enhancers in mitochondrial complex I cybrids – cell-based, galactose medium, ATP luminescence, primary screen (AID 1645843;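 active means z-score of at least 1.8 in each of two replicates, scored against plate mean and spread of sample wells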;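 further: positive z means more ATP and so rescue of galactose-driven cybrid death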). As to conditions: complex I mutant cybrid cells, 72 h, stronger effect = higher value.
Assay [7] is described as follows: viability loss in pontine glioma line – cell-based, SU-DIPG-XIII, MIPE4.0, CellTiter-Glo, qHTS, dose response (AID 1347061; cut-off not given, nearly all actives have AC50 up to about 37 µM;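 further: cells exposed to compound for 48 hours before readout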). The settings on record: CellTiter-Glo ATP luminescence.
A short description of assay [8]: chitosan synthesis blockers in C. neoformans – flow cytometry, Cibacron Brilliant Red staining (AID 1347148; call rule not given here;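 further: compound exposure lasted three days at 37 degrees C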). The settings on record: Cryptococcus neoformans chitosan, stronger effect = lower value; at 10 µM unless noted. For orientation: Flow cytometry measures light scatter and fluorescence of single cells or particles in a stream.
A short description of assay [9]: viability loss in pontine glioma line – cell-based, SU-DIPG-XIII, MIPE5.0, CellTiter-Glo, qHTS, dose response (AID 1347064; cut-off not given, nearly all actives have AC50 up to about 23 µM;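 on AC50: cells exposed to compound for 48 hours before the viability read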). The settings on record: CellTiter-Glo ATP luminescence.
Assay [10] is described as follows: viability loss in pontine glioma line – cell-based, SU-DIPG-XXV, MIPE5.0, CellTiter-Glo, qHTS, dose response (AID 1347065; cut-off not given, nearly all actives have AC50 up to about 26 µM;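 further: cells exposed to compound for 48 hours before ATP readout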). As to conditions: CellTiter-Glo ATP luminescence.
Assay [11] can be described thus: JHH-DIPG-1 glioma cell viability, MIPE5.0 library, CellTiter-Glo luminescence, qHTS (AID 1347067; cut-off not given, nearly all actives have AC50 up to about 26 µM;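 further: cells exposed to compound for 48 hours before readout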). As to conditions: JHH-DIPG-1 glioma viability, CellTiter-Glo ATP luminescence.
Assay [12] in a line: growth inhibition of DIPG cells – cell-based, MIPE5.0 library, qHTS (AID 1347068; cut-off not given, nearly all actives have IC50 up to about 30 µM). As to conditions: SU-DIPG-XXV viability. Background: qHTS replaces the single test concentration by a dilution series.
The mark [13] stands for this setting: measured here: relative caspase fold change +Dox/-Dox.
Where [14] appears, read: measured here: total cells with miR-34 induction, stronger effect = lower value.
Where [15] appears, read: measured here: total cells without miR-34 induction.
The mark [16] stands for this setting: MELAS cybrid survival, CellTiter-Glo 48 h, stronger effect = higher value.
[17] abbreviates: Rieske KO mouse fibroblast survival, CellTiter-Glo 72 h.
The mark [18] stands for this setting: stronger effect = lower value, cell number ratio, induced over uninduced.

In general, AC50 refers to the concentration at which the activity in the assay is half-maximal.

The structures appear in SMILES notation. Results filed as inconclusive are left out. Calls of active or inactive are those of the source. Unless noted, cut-off not given; nearly all actives show AC50 up to about 30 µM.

As to `C=C[C@H]1CN2CCC1C[C@H]2[C@H](O)c1ccnc2ccccc12` (some centres undefined), in assay [1], the AC50 is 20.9 µM (active). In addition, the compound was classed as inactive in assay [2].

Regarding `C[C@](O)(CS(=O)(=O)c1ccc(F)cc1)C(=O)Nc1ccc(C#N)c(C(F)(F)F)c1`, the AC50 in [1] was 2.35 µM (active); in assay [3] it was 1.66 µM (active). Besides, the fold change in assay [4] (stronger effect = lower value) is 0.814 (inactive); in assay [4] (setting [13]), 0.512. Moreover, the results for the cell count in assay [4] (setting [14]) and in assay [4] (setting [15]) were 7480 and 9190, respectively. Also, the results for the z-score in [5] (setting [16]), in assay [5] (setting [17]) and in assay [6] were 0.389 (inactive), -0.102 and -0.71 (inactive), respectively.

As to `CC1=C(CC/C(C)=C/CCC2=CCC(C3=CC(=O)OC3O)OC2O)C(C)(C)CCC1` (centres undefined), the compound was called inactive in [7], in assay [1], in [3] and in assay [2]. In [8], the fold fluorescence was 4.39 [at 120 µM] (inactive).

As for `C[C@@]12OC(=O)[C@]1([C@@H](O)[C@@H]1C=CCCC1)NC(=O)[C@@H]2CCCl`, the AC50 in [7] is 0.59 µM (active); in assay [1], 0.0418 µM (active); in assay [3] it was 0.00935 µM (active); in assay [9] it was 0.0148 µM (active); in assay [10], 0.0186 µM (active); in assay [2], 0.0235 µM (active). The AC50 in assay [11] was 0.0295 µM (active).

With `COc1cccc2c1[C@]13CCN(CC4CC4)[C@H](C2)[C@]1(OC)CCC(=O)C3`, the compound was classed as inactive in [7], in [1] and in assay [2].

As to `CNC(=O)c1ccc(N2C(=S)N(c3ccc(C#N)c(C(F)(F)F)c3)C(=O)C23CCC3)cc1F`, the call in assay [7], in assay [2] and in [12] was inactive. The AC50 in [1] was 10.5 µM (active); in assay [3], 9.35 µM (active).

As to `CCNC(=O)C[C@@H]1N=C(c2ccc(Cl)cc2)c2cc(OC)ccc2-n2c(C)nnc21`, the AC50 in assay [1] is 7.43 µM (active). In addition, the call in assay [2], in assay [11] and in assay [12] was inactive.

Turning to `O=C(N[C@@H](COc1ccc2[nH]c(=O)[nH]c2c1)c1ccccc1)c1cccn(Cc2ccc(F)c(F)c2)c1=O`, the call in [7], in [9] and in [12] was inactive. In addition, the half-maximal activity concentration (AC50) in [10] was 18.6 µM (active); in [11] it was 16.6 µM (active).

As to `C1=C2CCCN[C@H]2[C@@H]2C[C@H]1[C@H]1CCCCN1C2`, the result in assay [7], in assay [1], in assay [3] and in assay [2] was inactive. Besides, the figures for the fold change in assay [4] (setting [18]) and in assay [4] (setting [13]) were 0.948 (inactive) and 1.03, respectively. Also, the cell count worked out at 10000 in [4] (setting [14]) and 10600 in [4] (setting [15]). For the same compound, the z-score in assay [5] (setting [16]) is -0.38 (inactive); in assay [5] (setting [17]), 0.546.

Turning to `C[C@@H]1O[C@@H](O[C@@H]2C=C3CC[C@H]4[C@@H](CC[C@]5(C)[C@H](c6ccc(=O)oc6)CC[C@@]45O)[C@@]3(C)CC2)[C@H](O)[C@H](O)[C@@H]1O`, the AC50 in assay [7] is 0.00935 µM (active); in [1], 0.00469 µM (active); in [3], 0.0209 µM (active); in [2], 0.00743 µM (active).

As to `CC(C)(O)C(=O)Nc1ccc([N+](=O)[O-])c(C(F)(F)F)c1`, the AC50 in [7] is 11.8 µM (active). For the same compound, the compound was called inactive in assay [9], in assay [2] and in assay [12].

In the case of `CCCCCCC(C)(C)c1cc(O)c2c(c1)OC(C)(C)C1CC=C(CO)C[C@H]21` (some centres undefined), the results for the AC50 in assay [9], in assay [10] and in [11] were 9.34 µM (active), 7.42 µM (active) and 7.42 µM (active), respectively.

In the case of `CCCCC/C=C\C/C=C\C/C=C\C/C=C\CCCC(=O)N(C)C`, the fold change in assay [4] (setting [18]) was 0.925 (inactive); in assay [4] (setting [13]), 1.14. Also, the cell count in assay [4] (setting [14]) was 5340; in [4] (setting [15]), 5780.

Regarding `CC1(O)C[C@@]23C[C@@H](O)[C@@]4(O)[C@@H](C[C@H](O)C4(C)C)[C@](C)(O)[C@@H]2CCC1[C@H]3O` (some centres undefined), the fold change in assay [4] (stronger effect = lower value) was 0.932 (inactive); in assay [4] (setting [13]), 1.15. In addition, the figures for the cell count in assay [4] (setting [14]) and in assay [4] (setting [15]) were 6010 and 6440, respectively.
